Source: PubChem
Shown are actives, neighbours in structure and some others; about 9.3% of the full set was active somewhere.
ELG1 DNA repair = qHTS screen for small molecules that inhibit ELG1-dependent DNA repair in human embryonic kidney (HEK293T) cells expressing luciferase-tagged ELG1; hit rate 2.3% among 330,000; Potency, µM (doses to about 46.1 µM), for inactives: at the highest dose activity change, negative = inhibition, actives largely listed as inhibitors; HEK293T ELG1-luciferase reporter, luminescence, 16 h; DNA damage induced by 5-fluorouridine; AID 504467, 2011; note: % is set by controls: 0 for no effect and ±100 for the full control effect; nearly all actives have a fitted effect of over 55% in size
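Luminescence from the luciferase reporter, measured 30 min after ONE-Glo reagent at room temperature, was the read-out. Beforehand, 2,000 cells per well were exposed for 16 hr at 37 °C to 5-fluorouridine together with compound or vehicle.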
FLuc modulator = qHTS profiling assay for firefly luciferase inhibitor/activator using purifed enzyme and Km concentrations of substrates (counterscreen for miR-21 project); Luciferin 4-monooxygenase (Photinus pyralis), P08659; purified FLuc, Km substrates, luminescence inhibition; Potency, µM (doses to about 57.5 µM), for inactives: top-dose activity change, negative = inhibition, usual class: inhibitors; hit rate 6.9% among 360,000;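 note: plate controls were vehicle for no effect and reference inhibitor for full effect; nearly all actives have a fitted effect of over 55% in size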
Target sequence (P08659 whole entry, looked up): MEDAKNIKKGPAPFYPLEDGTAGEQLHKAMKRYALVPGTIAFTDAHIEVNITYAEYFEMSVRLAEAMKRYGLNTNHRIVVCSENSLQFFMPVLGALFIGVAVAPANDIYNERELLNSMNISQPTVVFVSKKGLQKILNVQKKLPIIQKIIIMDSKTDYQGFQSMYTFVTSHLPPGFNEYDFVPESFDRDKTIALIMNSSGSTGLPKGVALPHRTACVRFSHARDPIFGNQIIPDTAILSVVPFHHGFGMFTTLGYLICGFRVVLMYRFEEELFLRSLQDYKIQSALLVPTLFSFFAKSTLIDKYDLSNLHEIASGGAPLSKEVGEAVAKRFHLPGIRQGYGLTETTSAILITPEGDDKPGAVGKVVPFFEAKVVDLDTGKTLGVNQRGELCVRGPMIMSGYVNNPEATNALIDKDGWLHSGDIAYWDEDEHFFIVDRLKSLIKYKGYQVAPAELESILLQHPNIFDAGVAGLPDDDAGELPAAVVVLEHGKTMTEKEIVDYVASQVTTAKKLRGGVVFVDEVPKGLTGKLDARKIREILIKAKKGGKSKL
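Biochemical qHTS of compounds, final roughly 60 µM downward over six points, against 10 nM purified firefly luciferase using Km concentrations of substrates (10 uM D-luciferin, 10 uM ATP) in Tris acetate pH 7.5 buffer; luminescence output.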
NPC1 promoter act = qHTS Assay for NPC1 Promoter Activators; Huh7 NPC1 promoter luciferase reporter, 24 h; Potency, µM (doses to about 9.22 µM), inactives show at the highest dose activation, hits mostly activators; hit rate 2.4% among 320,000; AID 485313, 2010; note: % of control where 0% means no effect; nearly all actives have a fitted effect of over 60% in size
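Stable NPC1-promoter luciferase Huh7 line; cpd (DMSO) 24 h, 37 °C, 5% CO2; Amplite luciferase reagent 10 min RT; luminescence readout. qHTS format.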
ELG1 genotox = qHTS screen for small molecules that induce genotoxicity in human embryonic kidney (HEK293T) cells expressing luciferase-tagged ELG1. Potency, µM (highest dose often 46 µM), without a hit: top-dose activity change, positive = activation, actives largely listed as activators. hit rate 1.3% among 330,000. HEK293T ELG1-luciferase reporter, luminescence, 16 h. AID 504466, 2011; note: % of control where 0% means no effect; nearly all actives have a fitted effect of over 60% in size
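Quantitative HTS format in 1536-well plates. HEK293T ELG1-luciferase reporter cells receive test compound and are incubated 16 hr at 37 °C, 5% CO2; ONE-Glo added, 30 min room temperature, then luminescence read.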
SMN2 splice enh = qHTS Assay for Enhancers of SMN2 Splice Variant Expression; HEK293 SMN2-luciferase splicing reporter, luminescence, 30-36 h; Potency, µM (series often up to 46.1 µM), without a hit: top-dose activity change, positive = activation, usual class: activators; hit rate 2.8% among 210,000; note: % of control where 0% means no effect; nearly all actives have a fitted effect of over 55% in size
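HEK293 cells carry an SMN2 minigene-luciferase reporter in which exon 7 inclusion puts luciferase in frame. Cells were seeded at 2000 cells/well, attached for 10-12 hours, then exposed to compounds for 30-36 hours at 37C before ONE-Glo luminescence.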
Rab9 prom act = qHTS Assay for Rab9 Promoter Activators. hit rate 2.8% among 320,000. AID 485297, 2010. Potency, µM (highest dose often 9.22 µM), for the others: top-dose activation, negative = inhibition, most hits filed as activators. Huh7 Rab9 promoter-luciferase reporter, luminescence, 24 h; note: % of control where 0% means no effect; nearly all actives have a fitted effect of over 60% in size
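Luciferase signal after 10 min detection reagent at ambient indicates Rab9 promoter upregulation; stably transfected Huh7 cells were treated 24 h with compound in DMSO at 37 °C, 5% CO2.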
* marks the source's active call; other numbers are inactive results; ? = inconclusive; . = no result shown; [ ] = remark or other dose. Calls come from the whole dose curve; as a rule, active = well fitted curve in the direction sought with a large enough effect; inconclusive = small, poorly fitted or top-dose-only effect, or another doubt; inactive = no such curve, though single readings can be large; an effect the other way counts as inactive or inconclusive. Potency is the fitted concentration of half-maximal effect.

SMILES	ELG1 DNA repair	FLuc modulator	NPC1 promoter act	ELG1 genotox	SMN2 splice enh	Rab9 prom act
COc1ccccc1NC(=O)CCCCCN1C(=O)c2cccc([N+](=O)[O-])c2C1=O	-2%	1%	1%	0%	.	0%
CCc1cc2ccc(OC)cc2nc1SCC(=O)N1CCN(C(=O)c2ccco2)CC1	21µM*	-18%	0%	-11%	.	2%
N#Cc1nc(-c2ccc(F)cc2)oc1NCCN1CCOCC1	?	-2%	5%	19%	16%	0%
O=C1C2C(C(=O)N1c1ccncc1)C1C=CC2C12CC2 (centres undefined)	3%	0%	5%	2%	2%	-10%
CC1(C)CC(=O)C=C(NC2=CC3OC(c4ccccc4)OCC3OC2=O)C1 (centres undefined)	13µM*	0%	-6%	-8%	-11%	0%
O=C(Nc1nnc(C2CCCCC2)s1)c1ccco1	?	?	4µM*	?	?	2µM*
Cc1nn(-c2ccccc2)c(N)c1N=Nc1ccc2ccccc2c1	?	11µM*	?	?	13µM*	3.5µM*
CCC1CCc2c(sc(NC(=O)c3ccco3)c2C(N)=O)C1 (centres undefined)	?	1.3µM*	?	?	18µM*	2.8µM*
COc1cc(C)ccc1OCc1cc(C(=O)N2C[C@H]3CC[C@H]2C3)no1	13%	-19%	3%	4%	.	0%
CC(=O)Nc1cccc(NC(=O)C(=O)Nc2ccc3c(c2)N(C(=O)C2CC2)CCC3)c1	?	9.5µM*	28%	0%	.	?
O=C(Nc1ccccc1)c1ccc(-c2ccccc2)s1	?	1.7µM*	?	5.2µM*	2%	?
COc1ccc2c(c1)CCc1sc(NC(=O)c3ccco3)nc1-2	?	21µM*	25%	?	10%	?
CC(=O)Oc1ccc(/C=C2/C(=O)N(c3ccccc3)N=C2C)cc1	-1%	24µM*	-3%	1%	.	2%
CC(=O)c1sc(NC(=O)C2CSC3(C)CCC(=O)N23)nc1-c1ccccc1 (centres undefined)	?	-12%	0%	-3%	.	-9%
CCN1CCN(c2ccc(N=Cc3ccc(O)cc3O)cc2)CC1	-2%	17µM*	1%	0%	-9%	-5%
c1ccc(-n2cnnc2SCc2cn3ccccc3n2)cc1	-2%	-3%	-7%	2%	-10%	-3%
Cc1ccc(-c2nc3c(c(SCC(=O)N4CCOCC4)n2)Cc2c(CO)cnc(C)c2O3)cc1	?	-1%	2%	-8%[9.26 µM]	.	-2%
O=C(Nc1cccc(F)c1)Nc1cnccn1	9%	-9%	6%	2%	.	23%
COCCn1c(C)cc(C(=O)CSc2ccc3ccccc3n2)c1C	?	12µM*	?	4%	11µM*	?
CCCCC(C(=O)O)C(C)CC(=O)Nc1cccc(C(=O)O)c1 (centres undefined)	-1%	2%	-2%	-3%	.	10%
COc1ccc(-c2nc(N)n(C(=O)c3ccccc3Cl)n2)cc1	1%	-2%	-4%	5%	19%	-3%
COc1ccc2c(c1)CCc1sc(NC(=O)c3ccc(C)cc3)nc1-2	?	8.5µM*	0%	-6%	-31%	3%
O=C(/C=C/c1ccco1)NC1=NCCS1	?	11µM*	2.2µM*	9.2µM*	8.9µM*	2.5µM*
CCn1c(SCC(=O)Nc2ccc(C(C)=O)cc2)nc2c([nH]c3ccccc32)c1=O	?	3%	-1%	16µM*	.	19%
COc1ccc(COC(=O)c2ccc3c(=O)n4c(nc3c2)CCC4)cc1F	0%	-4%	-4%	0%	.	-1%
SMILES	ELG1 DNA repair	FLuc modulator	NPC1 promoter act	ELG1 genotox	SMN2 splice enh	Rab9 prom act
COc1cccc(CNC(=O)c2ccc(Cn3c(SCc4ccccc4)nc4cccnc43)cc2)c1	.	5.4µM*	.	.	.	.
Cc1ccc(C(C(=O)NC2CCCC2)N(C(=O)c2csnn2)c2ccccc2)o1 (centres undefined)	2%	1%	-8%	-5%	.	-2%
Cc1ccc(S(=O)(=O)Nc2cc(Cl)ccc2-n2cncn2)cc1	18%	-1%	-2%	4%	.	-1%
CCNC(=S)NNC(=O)c1cc(C2CC2)nc2ccccc12	5%	12µM*	-1%	-1%	-1%	2%
O=C(OCc1ccc(C(=O)c2ccccc2)cc1)c1cccc(-c2nnc(-c3ccccc3)o2)c1	-25%	11µM*	?	?	?	1.1µM*
Cc1cc(C)cc(NC(=O)Cn2nnc(-c3nc(-c4ccncc4)no3)c2N)c1	.	-6%	.	.	.	.
O=C(Nc1ccccn1)c1cc(-c2ccc(Cl)s2)nc2ccccc12	?	?	2%	-3%	.	-2%
COc1ccc(-c2cc(=O)oc3c(C)c(OC(C)C(C)=O)ccc23)cc1 (centres undefined)	-18%	2%	-5%	-4%	.	-1%
Cc1nn(-c2ccccc2)c2sc(C(=O)O)cc12	?	?	1%	0%	?	3%
Cc1cc(=O)oc2cc(OC(=O)CCCCCN3C(=O)c4ccccc4C3=O)ccc12	2%	-4%	0%	1%	-7%	-2%
O=C1OC(c2cccs2)=N/C1=C\c1ccc(-c2ccccc2Cl)o1	-5%	-1%	-1%	-2%	-6%	-6%
COCCN(C(=O)c1ccc(OCC(C)C)cc1)c1c(N)n(Cc2ccccc2)c(=O)[nH]c1=O	13%	1%	-3%	1%	.	-3%
CCCn1c(CNc2ccc(Br)cc2)nc2ccccc21	-15%	17µM*	1%	0%	-39%	28%
COc1cc(C2N=C(N)Nc3nc4ccccc4n32)ccc1OCCC(C)C (centres undefined)	.	-3%	.	.	4%	.
O=C(CSc1nnc(SCc2cccc3ccccc23)s1)N/N=C/C=C/c1ccccc1[N+](=O)[O-]	?	?	-3%	8%	21%	-10%
COc1ccc(/C=C2/C(=O)N(c3ccccc3)N=C2C)cc1OC	?	6µM*	-4%	11%	.	-2%
COc1ccc(NC(=S)Nc2cc(C)[nH]n2)cc1Cl	?	17µM*	?	15%	.	?
O=C(N1CCN(c2ccccc2)CC1)C12CC3CC(CC(C3)C1)C2	0%	4%	2%	-9%	-17%	0%
COc1ccc(Cl)cc1NC(=O)CSc1nnc2[nH]c(=O)cc(-c3ccccc3)n12	.	1.2µM*	.	.	.	.
CCC(=O)N1CCc2cc(S(=O)(=O)NCCCOC)ccc21	1%	0%	0%	3%	-4%	-3%
